S16 F2sN tox: cytotoxicity in S16 Pmp22-F2sN Schwann cells; AID 1508642; Potency, µM (doses to about 57.5 µM), inactives show at the highest dose activity change, negative = cytotoxicity, usual class: cytotoxic; actives 0.48% (n = 43,000); S16 Pmp22-F2sN Schwann cells viability, CellTiter-Glo, 24 h; also: potency is read from the fitted curve at half-maximal effect; % is scaled to controls: 0 for no effect and ±100 for the full control effect; nearly all actives have a fitted effect of over 65% in size
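Rat S16 Schwann reporter line, 24 h treatment with library compounds delivered at 23 nL per well. Cell viability by CellTiter-Glo luminescence.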
p53null 39C kill: kills p53 null cells at the nonpermissive temperature; H1299 p53-null (neo) cells, 39C, ATPlite viability, 24 h; Potency, µM (titrated, usually from 46.1 µM), without a hit: at the highest dose activity, negative = cell killing, usual class: cytotoxic; actives 0.97% (n = 55,000);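 also: potency is read from the fitted curve at half-maximal effect; 0% = DMSO only and -100% = full killing by 100 µM tamoxifen; nearly all actives have a fitted effect of over 50% in size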
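Luminescent ATP signal reported cell survival after H1299 lines (neo, p53 null; or p53 A138V) received up to 46 uM compound and 24 hr incubation at 39C.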
p53null 32C kill: p53 null cell cytotoxicity, permissive temperature | H1299-neo p53 null cells, ATP luminescence, 24 h, 32C | Potency, µM (titrated, usually from 46.1 µM), inactives show at the top dose activity change, negative = cytotoxicity, usual class: cytotoxic | actives 0.62% (n = 55,000);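 also: potency is read from the fitted curve at half-maximal effect; 0% = DMSO only and -100% = full killing by 100 µM tamoxifen; nearly all actives have a fitted effect of over 55% in size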
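AC50 values derive from Hill modelling of qHTS concentration-response data (up to 46 uM) in H1299-neo cells. Cells were treated 24 h at 32C following overnight attachment at 37C; viability was read as cellular ATP.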
PMP22 txn prim: modulators of PMP22 gene transcription in S16 Schwann cells; S16 Pmp22-F2sN Schwann cells (luciferase reporters placed in the Pmp22 gene), FLuc/NLuc coincidence luminescence, 24 h; Potency, µM (top dose mostly 57.5 µM), without a hit: top-dose activity change, negative = inhibition, hits mostly inhibitors; actives 2% (n = 43,000); active = clear falling dose curves in both reporters; inconclusive = both reporters move, but less clearly or upward; inactive = either reporter flat; the % is the NLuc reporter signal; also: potency is read from the fitted curve at half-maximal effect; % is scaled to controls: 0 for no effect and ±100 for the full control effect
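Reporter cells (S16 Pmp22-F2sN, 500–1,000 per well) exposed to compounds for 24 h, 37C, 5% CO2; lysis with FLuc read after 10 min, then Stop&Glo and NLuc read after 10 min.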
pS6 MEF inh: inhibitors of mTORC1 signaling in Tsc2-/- p53-/- MEF cells. actives 0.78% (n = 44,000). Tsc2-/- p53-/- MEF, phospho-rpS6 immunofluorescence/PI, 24 h. Potency, µM (titrated, usually from 38.3 µM), inactives show at the highest dose activity change, negative = inhibition, most hits filed as inhibitors;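 also: potency is read from the fitted curve at half-maximal effect; plate controls were DMSO for no effect and rapamycin for full effect; nearly all actives have a fitted effect of over 50% in size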
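Read-out: phospho-S6 Alexa-488 intensity over PI intensity per well, scored as % active cells using thresholds from rapamycin (7.5 nM) and DMSO controls. Tsc2-/-, p53-/- MEFs exposed to compound for 24 h; PI cell count recorded as viability.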
NLuc saturating: inhibits NanoLuc at saturating substrate, PMP22 counter-screen | shares compounds with PMP22 txn prim | Secreted NLuc enzyme (filtered S16 cell medium), Nano-Glo luminescence | Potency, µM (highest dose often 57.5 µM), for inactives: at the highest dose activity change, negative = inhibition, usual class: inhibitors | actives 4% (n = 690); also: potency is read from the fitted curve at half-maximal effect; % is scaled to controls: 0 for no effect and ±100 for the full control effect
NLuc Km ctr: inhibits NanoLuc under Km conditions, PMP22 counter-screen; Potency, µM (series often up to 57.5 µM), inactives show at the top dose activity change, negative = inhibition, most hits filed as inhibitors; AID 1508639; actives 5% (n = 690); shares compounds with PMP22 txn prim; secreted NLuc enzyme, coelenterazine luminescence, Km conditions; also: potency is read from the fitted curve at half-maximal effect; % is scaled to controls: 0 for no effect and ±100 for the full control effect
FLuc counter: counter-screen for PMP22 expression modulators: firefly luciferase inhibition. shares compounds with PMP22 txn prim. purified P. pyralis FLuc, luminescence, 10 min. Potency, µM (titrated, usually from 57.5 µM), inactives show at the highest dose activity, negative = inhibition, actives largely listed as inhibitors. 690 tested, under 10 active. AID 1508640; also: % of control where 0% means no effect
Target sequence (P08659 whole entry, looked up): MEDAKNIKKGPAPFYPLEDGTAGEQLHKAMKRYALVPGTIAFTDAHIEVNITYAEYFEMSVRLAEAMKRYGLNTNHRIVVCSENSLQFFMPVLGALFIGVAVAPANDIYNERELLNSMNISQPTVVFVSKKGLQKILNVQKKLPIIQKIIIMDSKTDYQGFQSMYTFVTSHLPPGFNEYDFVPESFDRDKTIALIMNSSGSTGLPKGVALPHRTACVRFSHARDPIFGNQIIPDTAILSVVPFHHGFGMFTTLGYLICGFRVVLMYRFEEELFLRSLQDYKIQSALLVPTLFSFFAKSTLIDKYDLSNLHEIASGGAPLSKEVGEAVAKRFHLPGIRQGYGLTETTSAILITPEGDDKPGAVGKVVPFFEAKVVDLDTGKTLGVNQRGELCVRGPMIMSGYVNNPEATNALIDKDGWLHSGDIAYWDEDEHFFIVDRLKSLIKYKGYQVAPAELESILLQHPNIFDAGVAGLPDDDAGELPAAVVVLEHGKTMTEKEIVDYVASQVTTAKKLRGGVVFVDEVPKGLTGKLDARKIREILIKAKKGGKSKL
S16 F2sN tox cnf: S16 Schwann cell cytotoxicity, confirmatory. actives 7% (n = 690). shares compounds with PMP22 txn prim. Potency, µM (series often up to 57.5 µM), inactives show top-dose activity change, negative = viability loss, hits mostly cytotoxic. AID 1508641. S16 Schwann cells viability, CellTiter-Glo ATP luminescence, 24 h; also: potency is read from the fitted curve at half-maximal effect; % is scaled to controls: 0 for no effect and ±100 for the full control effect
PMP22 txn conf: confirmation of modulators of PMP22 gene transcription in S16 cells. Potency, µM (highest dose often 57.5 µM), without a hit: top-dose activity change, negative = inhibition, usual class: inhibitors. actives 22% (n = 690). shares compounds with PMP22 txn prim. S16 Schwann cells Pmp22-F2sN, dual luciferase, 24 h; active = clear falling dose curves in both reporters; inconclusive = both reporters move, but less clearly or upward; inactive = either reporter flat; the % is the FLuc reporter signal; also: potency is read from the fitted curve at half-maximal effect
PMP22 prot conf: rat PMP22 protein level modulation, confirmatory. shares compounds with PMP22 txn prim. S16 Schwann cells Pmp22-HiBiT, luminescence, 48 h. Potency, µM (doses to about 27.9 µM), for inactives: at the top dose activity change, negative = inhibition, usual class: inhibitors. 95 tested, under 10 active. AID 1508647
Target sequence (P25094 whole entry, looked up): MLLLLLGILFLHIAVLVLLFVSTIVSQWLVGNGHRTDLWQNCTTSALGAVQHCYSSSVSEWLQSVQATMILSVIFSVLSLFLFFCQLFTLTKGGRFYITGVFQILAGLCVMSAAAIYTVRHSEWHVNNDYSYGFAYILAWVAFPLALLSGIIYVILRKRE
* marks the source's active call; other numbers are inactive results; ? = inconclusive; nt = no result shown. Compounds with a hit are over-represented: about 3.2% of the library has one in this group of screens. Unless noted, calls follow the shape of the dose curve; as a rule, active = well fitted curve in the direction sought with a large enough effect; inconclusive = small, poorly fitted or top-dose-only effect, or another doubt; inactive = no such curve, though single readings can be large; an effect the other way counts as inactive or inconclusive.

SMILES | S16 F2sN tox | p53null 39C kill | p53null 32C kill | PMP22 txn prim | pS6 MEF inh | NLuc saturating | NLuc Km ctr | FLuc counter | S16 F2sN tox cnf | PMP22 txn conf | others
O=C(Cn1cnc2onc(-c3ccc(Cl)cc3)c2c1=O)Nc1ccc(F)cc1 | -16.8% | -2.9% | 9.1% | ? | -5.4% | nt | nt | nt | nt | nt
CCOC(=O)c1c(-c2ccccc2)oc2ccc(N(C(C)=O)S(=O)(=O)c3cc(C)ccc3C)cc12 | -7.7% | 51.0% | 6.5% | -4.5% | -3.3% | nt | nt | nt | nt | nt
CCOc1ccccc1Nc1ncnc2c1c(-c1ccccc1)cn2-c1ccc(OC)cc1 | -8.9% | 9.1% | -2.5% | ? | 7.2% | nt | nt | nt | nt | nt
Cc1ccc(NS(=O)(=O)c2cc(Br)cc3c2N(C(=O)C2CC2)CC3)cc1C | ? | -8.1% | 19.8% | 8.91µM* | -12.5% | ? | -7.4% | -0.6% | ? | ?
CCC(=O)Nc1nnc(SCc2cc(=O)c3cc(C)ccc3[nH]2)s1 | -24.6% | 15.0% | -3.1% | ? | 8.4% | nt | nt | nt | nt | nt
COc1cc(C(=O)CC2(O)C(=O)N(Cc3ccccc3Cl)c3ccccc32)cc(OC)c1OC (configuration not stated) | -6.0% | ? | -3.4% | 11.3µM* | 4.14µM* | -10.6% | -2.4% | 8.0% | -2.6% | ?
CCOC(=O)c1cc(NC(=O)c2ccccc2)c(=O)n2c1oc1ccc(Cl)cc12 | ? | -33.6% | -3.9% | ? | -6.4% | -3.5% | 3.3% | 6.3% | 10.0% | ?
Cc1cccc(-n2ncc3c(N4CCCC(C)C4)ncnc32)c1 (configuration not stated) | -0.2% | 2µM* | 3.16µM* | ? | 0.6% | nt | nt | nt | nt | nt
CCN(CC)CCOC(=O)c1ccc(NC(=O)Cn2ncc3c([nH]c4ccc(C)cc43)c2=O)cc1 | ? | -26.9% | 3.5% | 10µM* | 5.9% | -5.4% | -1.6% | 4.4% | 15.3µM* | 12.9µM*
COC(=O)c1c(-c2ccc(Cl)cc2)noc1N1CCN(c2cc(C)ccc2C)CC1 | ? | 4.8% | -5.4% | 5.62µM* | ? | -6.2% | -1.4% | 2.2% | ? | 17.2µM* | PMP22 prot conf=?
Cc1ccc(Cl)cc1N1CCN(CCCNc2ncnc3onc(-c4ccc(Cl)cc4)c23)CC1 | 4.2% | -2.2% | -0.1% | 14.2µM* | -2.4% | -7.3% | 6.9% | -9.3% | 4.7% | ?
COCCn1c(SCc2ccccc2F)nc2c([nH]c3ccccc32)c1=O | 0.8% | 15.8% | -4.8% | 10.6µM* | -6.5% | -5.8% | -0.2% | 6.2% | -20.9% | ?
COc1ccc(NC(=O)c2nc(S(=O)(=O)Cc3ccc(C)cc3)ncc2Cl)cc1 | ? | ? | -20.7% | 11.3µM* | 3.69µM* | -11.2% | -15.3% | 3.4% | ? | 5.77µM* | PMP22 prot conf=-8.6%
COc1ccccc1C(=O)Nc1cccc(C(=O)OCc2cc(=O)n3c4c(sc3n2)CCCC4)c1 | -4.1% | 5.9% | -5.1% | -18.3% | 0.0% | nt | nt | nt | nt | nt
Cc1ccc(-c2nc3scc(CCNS(=O)(=O)c4ccc(F)c(C)c4)n3n2)cc1 | -2.0% | 20.0% | 1.4% | -10.1% | 0.5% | nt | nt | nt | nt | nt
Cc1ccc(OCC(=O)Nc2ccc3nc(SCC(=O)N4CCc5ccccc54)sc3c2)cc1 | 0.3% | -10.6% | -3.3% | 2.38µM* | -0.2% | -2.9% | -1.6% | -8.0% | -11.3% | 7.27µM* | PMP22 prot conf=?
COc1ccc2cc(C(=O)NCc3ccc4c(c3)CCN4C(=O)c3ccc(C)cc3)[nH]c2c1 | -1.9% | 8.7% | 8.5% | -3.8% | -1.1% | nt | nt | nt | nt | nt
O=C(O)CCSc1nnc(-c2ccc(Cl)cc2Cl)o1 | -3.3% | ? | ? | ? | 2.2% | nt | nt | nt | nt | nt
Cc1ccc(NC(=O)/C(C#N)=C/c2cc(C)n(-c3ccc(Br)cc3)c2C)cc1C | -9.9% | -2.0% | -0.7% | 11.9µM* | 3.2% | 0.2% | -2.3% | -2.1% | 7.7% | ?
O=c1c2oc3ccccc3c2ncn1Cc1ccc(Br)cc1 | -1.9% | 22.8% | -3.7% | -18.6% | ? | nt | nt | nt | nt | nt
COc1ccc(N(Cc2cccs2)C(=O)c2ccco2)cc1 | -1.7% | -2.5% | 17.0% | 2.2% | -8.9% | nt | nt | nt | nt | nt
CCc1ccccc1NS(=O)(=O)c1ccc(-c2coc(C)n2)cc1 | -26.1% | 10.0% | 7.08µM* | -48.1% | -19.6% | nt | nt | nt | nt | nt
CCOc1ccccc1CNC(=O)CSc1nnc(C)c2c(C)n(-c3ccccc3)nc12 | 0.5% | 10.2% | 6.1% | -27.0% | -12.1% | nt | nt | nt | nt | nt
COc1ccc(NC(=O)CSc2nc3ccccc3nc2N2CCOCC2)c(OC)c1 | -3.0% | ? | 10.0% | -7.3% | 12.3% | nt | nt | nt | nt | nt
COc1cc(NS(=O)(=O)c2cc(Br)cc3c2N(C(=O)C2CC2)CC3)cc(OC)c1 | -18.7% | ? | 7.94µM* | 3.57µM* | ? | 13.7µM* | ? | 0.0% | ? | 18.3µM*
Cc1c(C(=O)OCCOc2ccccc2)[nH]c2c1C(=O)CC(c1ccccc1)C2 (configuration not stated) | ? | ? | 14.7% | ? | ? | nt | nt | nt | nt | nt
